PubChem BioAssay AID743279 (National Center for Advancing Translational Sciences (NCATS), 2014)
The campaign covered roughly 360,000 compounds. About 17,000 (4.7%) were called active. Inconclusive results (about 5%) are left out. Rule as the data show it: active = activity change below about -50%; inconclusive = mostly about -30% to -49%; inactive = weaker than that. Many of the other results were omitted from the sample, so actives are more common in it than they were.

assay: qHTS for Inhibitors of Inflammasome Signaling: IL-1-beta AlphaLISA Primary Screen; conditions: THP-1 LPS/ATP IL-1B secretion, 16 h; at 57.5 µM, stronger effect = lower value
Outline: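 THP-1 cells pretreated 1 hr with compounds (up to 57.5 uM final), then stimulated with LPS (250 ng/mL final) plus ATP (1.25 mM final); secreted IL-1B measured by AlphaLISA after 16 hr, decreased signal indicating inhibition.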
% is scaled to controls: 0 for no effect and ±100 for the full control effect.

Activity change, inactive:
COc1cccc(C(O)c2nc(-c3ccc(C)c(C)c3)cs2)c1 (stereo not drawn) 27%
CS(=O)(=O)c1cccc(-c2ccc3nncn3c2)c1 11.3%
Cc1cccc(NC(=O)COC(=O)CCc2ccccc2)c1C 5.72%
Nc1ncnc2c1ncn2[C@@H]1O[C@H](C(=O)N2CCCN(Cc3ccccc3F)CC2)[C@@H](O)[C@H]1O 2.81%
COc1ccc(-c2nn(-c3ccccc3)cc2/C=N/Nc2ccccn2)cc1OC 10.4%
CN[C@H]1C[C@H]2c3cc(Oc4ccccc4C)ccc3CCN2C(=O)[C@H]1[C@H](C)O -11%
NC(=O)c1ccc(NC(=O)COC(=O)c2ccc([N+](=O)[O-])cc2)cc1 3.51%
O=C(c1ccc(Cn2cc([N+](=O)[O-])cn2)o1)N1CCCC1 13.7%
CCOC(=O)CNC(=O)N1c2ccccc2Sc2ccccc21 -21%
COc1ccccc1NC(=O)c1cc(Cl)nc2ccccc12 46.4%
CCCNC(=O)C1(C)CCN(Cc2csc(-c3ccc(Cl)cc3)n2)C1 (stereo not drawn) -26.3%
COc1ccc(OC)c(NC(=O)N[C@H](Cc2ccccc2)C(=O)NN)c1 -13.5%
CN(C)CCNC(=O)/C(=C/c1cccc([N+](=O)[O-])c1)NC(=O)c1ccccc1 -4.01%
OC[C@@H]1CN(Cc2ccncc2)C[C@H](n2cnc3c(N4CCN(c5ccccc5)CC4)ncnc32)O1 3.63%
CC(=O)C[C@@H]1OC[C@H](CO)N1S(=O)(=O)c1ccc(C)cc1 5.63%
CC(=O)N(Cc1cc(=O)[nH]c2ccccc12)c1ccc(C)cc1C 1.3%
O=[N+]([O-])c1ccc(N=NNc2ccc([N+](=O)[O-])cc2)cc1 -3.41%
CC(=O)Nc1ccc2nc(NC(=O)CS(=O)(=O)c3ccc(F)cc3)sc2c1 2.42%
c1ccc2c(CCN3CCNC[C@H]3Cc3cccc4ccccc34)cccc2c1 -12.9%
COc1cc(OC)c(C(=O)NNC(=O)c2ccccc2-n2cccc2)cc1OC 3.76%
CCCCn1c(N)c(N(CC(C)C)C(=O)c2ccc(Br)o2)c(=O)[nH]c1=O -3.41%
CC(=O)Nc1ccc(SCC(=O)NC(=O)c2ccc(Cl)cc2)cc1 -2.04%
O=C(c1ccc(=O)[nH]c1)N(Cc1ccco1)C1(C(=O)NC2CCCCC2)CCCCC1 -5.54%
CC1Cc2[nH][nH]c(=O)c2C(C2CC2)O1 (stereo not drawn) -5%
NC(CSC12CC3CC(CC(C3)C1)C2)C(=O)O (stereo not drawn) 23.7%
CC1=NNC(=O)C1CCC(=O)N/N=C(\C)c1ccc(Cl)cc1 (stereo not drawn) 6.73%
CC1CC(C)CN(c2ccc(S(=O)(=O)N3CCOCC3)cc2)C1 (stereo not drawn) -9.62%
C#CCOCCOCCOCCNc1nc(N2CCN(C(=O)Cn3cc(CCO)nn3)CC2)nc(N2CCN(C(=O)Cn3cc(CCCN=C(N)N)nn3)CC2)n1 12.6%
N#Cc1cccc(NC(=O)c2cc(C3CCCCN3C(=O)CCc3ccccc3)on2)c1 (stereo not drawn) -18%
Cc1cc(C(=O)NC2CCN(Cc3ccccc3)CC2)n[nH]1 -8.74%
COc1ccc(OC)c(C(=O)c2coc3ccc(OC)cc23)c1 5.54%
CCN1CCN(C(=O)C2CCN(S(=O)(=O)c3cc(Cl)ccc3Cl)CC2)CC1 24.2%
COc1ccc2c(C)c(CCC(=O)NC3CC3)c(=O)oc2c1C -19.2%
NC(=O)C1(Nc2ccccc2Cl)CCCC1 -1.93%
CC(C(=O)NCC1CCCCC1)N(C)Cc1cccc(Cl)c1 (stereo not drawn) -16.9%
Cc1cccc(NC(=O)c2nc[nH]c2C(=O)NCC(=O)OCc2ccccc2)c1 5.22%
CC1(Cc2ccccc2C#N)C(=O)Nc2ccc(-c3ccc4[nH]ccc4c3)cc21 (stereo not drawn) 90.5%
CCN(CC)CCCNC(=O)c1c(O)c2cc(F)cc3c2n(c1=O)C(C)CC3 (stereo not drawn) 67.3%
CCNC(=O)C1CCCN(C(=O)c2cc(F)ccc2C)CC1 (stereo not drawn) 26.6%
CN(C(=O)c1cccc(NC(=O)Cc2ccc(NC(=O)C3CCN(C(=O)C4CCCCC4)CC3)cc2)c1)C1CCC1 -1.34%
CC1(C)C(=O)CCC2(C)C1=CCC1C2C(=O)CC2(C)C1CCC2(O)C(=O)CO (stereo not drawn) 15.3%
O=C(CNC(=O)N1CC(=O)Nc2ccccc21)Nc1ccc(Br)cc1F 16.8%
OC(COc1ccc(Br)cc1)CN1CCCC1 (stereo not drawn) -27.2%
COC(=O)c1ccc(COC(=O)c2cnc(Cl)c(Cl)c2)cc1 -13.4%
COc1ccc(/C(C)=N\NC(=O)c2ccc(-c3ccccc3)cc2)c(F)c1 7.94%
CC(=O)c1cccc(-c2cnc3c(NC=O)cc(-c4cccc(C(=O)N(C)C)c4)cn23)c1 107%
Clc1ccc(-n2nnnc2CN2CCCCC2)cc1Cl 9.91%
COC(=O)C[C@H]1C[C@@H]2c3cc(N(C)C)ccc3O[C@@H]2[C@H](CO)O1 13.8%
COc1ccc(N2CCC(N3CCN(C)C(CCO)C3)CC2)cc1 (stereo not drawn) 15.4%
Cc1ccc(CN(C(=O)c2sc3ccccc3c2Cl)C2CCS(=O)(=O)C2)cc1 (stereo not drawn) -2.89%
Cc1ccc(C(=O)/C=C/Nc2ccc(S(=O)(=O)Nc3onc(C)c3C)cc2)cc1 31.6%
C=CCOc1ccc(/C=N/NC(=O)C(C)Sc2ccccn2)cc1OCC (stereo not drawn) -1.69%
CC(Oc1ccc(F)cc1)C(=O)Nc1cc(S(=O)(=O)N2CCOCC2)ccc1N1CCN(C)CC1 (stereo not drawn) -9.51%
Cc1cc(C)n(-c2nc(C(F)(F)F)nc3ccccc23)n1 21.5%
COc1ccc(CNc2ncnc3ccccc23)cc1 -5.53%
COc1nnc(-c2ccc(C)c(S(=O)(=O)N(C)C)c2)c2ccccc12 -11.4%
CCOC(=O)[C@]12CCCC=C1N(CCC1=CCCCC1)C(=O)[C@H](CC(=O)NCCCCc1ccccc1)C2 -17.5%
CCOc1ccc(CCNC(=O)Nc2ccccc2)cc1OCC 30.9%
CCCCCCSc1ccc([C@@H]2[C@H]3C(=O)N(CC)C(=O)[C@H]3[C@]3(C(=O)OC)CCCCN23)cc1 144%
O=[N+]([O-])c1ccc(COc2ccccc2CN2CCOCC2)cc1 -17.6%
O=C(NCC(F)(F)F)c1ccc(S(=O)(=O)NCCc2ccc3c(c2)OCCO3)cc1 -14.1%
N=C1c2ccccc2-c2ccccc21 3.3%
Cc1cccc2[nH]c(CN(C)C(=O)C3CCC(=O)N(CCc4ccccc4)C3)nc12 (stereo not drawn) 0%
CCCc1ccc(-c2csc(NC(=O)Cc3cccs3)n2)cc1 8.64%
COc1ccc(-c2cnc3c(c2)C(=O)N([C@H](C)CO)C[C@@H](C)[C@H](CN(C)Cc2ccccc2)O3)cc1 -26.2%
Cc1nc(-c2ccc(Cl)cc2)sc1C(=O)CBr 0%
COc1ccc(S(=O)(=O)N[C@@H]2C=C[C@@H](CC(=O)N3CCc4ccccc4C3)O[C@@H]2CO)cc1 12.3%
COc1ccc(-c2ccc(C(=O)NC(C)C)c3occc23)c(C)c1 -6.78%
CCN(CC)C(=O)C1=C(C)N(Cc2ccccc2)C(=O)C(CC(=O)NC(c2ccccc2)c2ccccc2)C1 (stereo not drawn) -15.6%
O=C(O)c1ccc([N+](=O)[O-])cc1Sc1ccsc1 4.28%
CCOC(=O)C1(Cc2ccccc2C(F)(F)F)CCN(C(=O)c2cc(C)n(C)n2)CC1 58%

Activity change, active:
COc1cccc(CN(C)CC2CCCN(CCc3ccc(Cl)cc3)C2)c1OC (stereo not drawn) -90.5%
Cc1ccc(C(=O)Nc2ccccc2-c2ccccc2)cc1S(=O)(=O)Nc1ccccc1 -69.2%
CCN(C(=O)COC(=O)c1cc(NS(=O)(=O)c2ccc(Cl)c([N+](=O)[O-])c2)ccc1O)C1CCCCC1 -98.5%
CC1CCCC(C)N1C(=O)CN1CCN(c2nc(-c3ccc(F)cc3)cs2)CC1 (stereo not drawn) -52.3%
N#C/C(=C\c1ccc(-c2cccc([N+](=O)[O-])c2)o1)C(=O)NCCN1CCOCC1 -79.4%
CC(C)(COC(=O)Nc1ccccc1)COC(=O)Nc1ccccc1 -50.5%
CC(=O)Nc1ccc(S(=O)(=O)NCC(=O)OCc2cc(=O)oc3ccc4ccccc4c23)cc1 -58.2%
O=C(CSc1c2c(nc3ccc(Cl)cc13)CCCC2)NCc1ccco1 -92.7%
O=C(Nc1cccc(-c2nc3ncccc3o2)c1)c1ccco1 -57%
Cc1ccc(Cc2c(-c3ccco3)nc3ccc(Cl)cn23)cc1 -76.3%
CCCOc1ccc(C(=O)C(CCC(CNCC)C(=O)c2ccc(OCCC)cc2)CNCC)cc1 (stereo not drawn) -94%
Cc1cc(C)cc(NS(=O)(=O)c2ccc(Oc3ncc(C(F)(F)F)cc3Cl)cc2)c1 -75.1%
CCCCCCCCCCCCN1C(=O)CSC1c1cccnc1 (stereo not drawn) -56.2%
O=C(/C=C/c1cccs1)c1cc(Cl)ccc1OC(=O)N1CCOCC1 -111%
NC(c1csc(NC(=O)Nc2cccc(C(F)(F)F)c2)n1)C1CCCCC1 (stereo not drawn) -111%
COc1ccccc1NC(=O)/C=C/C(N)=O -100%
Cc1nc(N=C(N)N)nc2c(C)cccc12 -96%
